Reference: PubChem BioAssay AID1159580 (chemical genetic matrix, 2015)
In all, about 5,500 compounds went through this assay and about 2,000 (36%) were called active. Roughly 18% stayed inconclusive and do not appear here. No stated cut-off is given here; in the data, active means normalized growth mostly below about 0.91 (no sharp cut-off); inconclusive means no clear call, values can overlap the other calls; inactive means mostly above about 0.92. Some of the results follow.

Assay: chemical genetic growth profiling, strain panel (AID 1159580);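 further: tested at 20 µM; growth read once vehicle control cultures reached saturation at 30 °C; 1 = growth at the plate median or of vehicle wells; lower values mean less growth of the strain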
Conditions: growth OD

Measured: normalized growth

CC(C)N1C(=O)c2ccccc2NS1(=O)=O
inactive: S. cerevisiae deletion strains, locus YKL009W, strain mrt4, hits give low values 1.01 | S. cerevisiae deletion strains, locus YKL068W, hits give low values 0.994 | S. cerevisiae deletion strains, locus YKL085W, strain MDH1 (second series), hits give low values 0.997 | S. cerevisiae deletion strains, locus YKL085W, strain MDH1, hits give low values 0.997 | S. cerevisiae deletion strains, locus YKL160W, strain elf1, hits give low values 0.974 | S. cerevisiae deletion strains, locus YKL190W, strain CNB1, hits give low values 0.998 | S. cerevisiae deletion strains, locus YKR001C, strain vps1, hits give low values 1.01 | S. cerevisiae deletion strains, locus YKR026C, strain gcn3, hits give low values 0.972 | S. cerevisiae deletion strains, locus YKR091W, strain srl3, hits give low values 0.958 | S. cerevisiae deletion strains, locus YLL001W, strain dnm1, hits give low values 0.937 | S. cerevisiae deletion strains, locus YLL026W, hits give low values 0.971 | S. cerevisiae deletion strains, locus YLL041C, strain sdh2, hits give low values 0.958 | S. cerevisiae deletion strains, locus YLR027C, strain aat2, hits give low values 0.964 | S. cerevisiae deletion strains, locus YLR039C, strain RIC1, hits give low values 1.03 | S. cerevisiae deletion strains, locus YLR058C, strain SHM2, hits give low values 1 | S. cerevisiae deletion strains, locus YLR102C, strain apc9, hits give low values 1 | S. cerevisiae deletion strains, locus YLR113W, strain HOG1, hits give low values 0.964 | S. cerevisiae deletion strains, locus YLR221C, strain rsa3, hits give low values 0.994 | S. cerevisiae deletion strains, locus YLR258W, strain gsy2, hits give low values 0.98 | S. cerevisiae deletion strains, locus YLR262C, strain YPT6 (second series), hits give low values 0.983 | S. cerevisiae deletion strains, locus YLR262C, strain YPT6, hits give low values 1.02 | S. cerevisiae deletion strains, locus YLR268W, strain sec22, hits give low values 1.01 | S. cerevisiae deletion strains, locus YLR320W, strain mms22, hits give low values 1.01 | S. cerevisiae deletion strains, locus YLR330W, strain CHS5, hits give low values 0.994 | S. cerevisiae deletion strains, locus YLR342W, strain FKS1 (second series), hits give low values 1 | S. cerevisiae deletion strains, locus YLR342W, strain FKS1, hits give low values 0.98 | S. cerevisiae deletion strains, locus YLR357W, strain rsc2, hits give low values 0.978 | S. cerevisiae deletion strains, locus YLR370C, strain arc18, hits give low values 0.973 | S. cerevisiae deletion strains, locus YLR371W, strain rom2, hits give low values 1 | S. cerevisiae deletion strains, locus YLR384C, strain iki3, hits give low values 0.974 | S. cerevisiae deletion strains, locus YLR418C, strain cdc73, hits give low values 1.02 | S. cerevisiae deletion strains, locus YML016C, strain PPZ1, hits give low values 0.997 | S. cerevisiae deletion strains, locus YML032C, strain rad52, hits give low values 1.01 | S. cerevisiae deletion strains, locus YML120C, strain ndi1, hits give low values 0.956 | S. cerevisiae deletion strains, locus YML124C, strain tub3, hits give low values 1 | S. cerevisiae deletion strains, locus YMR058W, strain fet3, hits give low values 0.968 | S. cerevisiae deletion strains, locus YMR078C, strain ctf18, hits give low values 0.998 | S. cerevisiae deletion strains, locus YMR125W, strain sto1, hits give low values 0.933 | S. cerevisiae deletion strains, locus YMR129W, hits give low values 0.964 | S. cerevisiae deletion strains, locus YMR205C, strain PFK2, hits give low values 0.961 | S. cerevisiae deletion strains, locus YMR223W, strain ubp8, hits give low values 1 | S. cerevisiae deletion strains, locus YMR231W, strain pep5, hits give low values 0.974 | S. cerevisiae deletion strains, locus YMR263W, strain SAP30, hits give low values 1.01 | S. cerevisiae deletion strains, locus YMR307W, strain GAS1, hits give low values 1.03 | S. cerevisiae deletion strains, locus YNL067W, strain RPL9B, hits give low values 0.995 | S. cerevisiae deletion strains, locus YNL071W, strain lat1, hits give low values 0.98 | S. cerevisiae deletion strains, locus YNL128W, strain TEP1, hits give low values 1.01 | S. cerevisiae deletion strains, locus YNL153C, strain GIM3, hits give low values 0.994 | S. cerevisiae deletion strains, locus YNL183C, strain NPR1, hits give low values 0.973 | S. cerevisiae deletion strains, locus YNL209W, strain ssb2, hits give low values 0.963 | S. cerevisiae deletion strains, locus YNL233W, strain BNI4, hits give low values 0.997 | S. cerevisiae deletion strains, locus YNL248C, strain rpa49, hits give low values 0.99 | S. cerevisiae deletion strains, locus YNL250W, strain rad50, hits give low values 0.997 | S. cerevisiae deletion strains, locus YNL271C, strain bni1, hits give low values 0.998 | S. cerevisiae deletion strains, locus YNL298W, strain CLA4, hits give low values 1.01 | S. cerevisiae deletion strains, locus YNL307C, strain MCK1, hits give low values 1.01 | S. cerevisiae deletion strains, locus YNL322C, strain KRE1 (second series), hits give low values 0.951 | S. cerevisiae deletion strains, locus YNL322C, strain KRE1, hits give low values 1 | S. cerevisiae deletion strains, locus YNR049C, strain mso1, hits give low values 0.952 | S. cerevisiae deletion strains, locus YNR052C, strain pop2, hits give low values 0.996 | S. cerevisiae deletion strains, locus YOL006C, strain TOP1, hits give low values 1.06 | S. cerevisiae deletion strains, locus YOL012C, strain htz1 1.04 | S. cerevisiae deletion strains, locus YOL147C, strain pex11, hits give low values 0.997 | S. cerevisiae deletion strains, locus YOR001W, strain rrp6, hits give low values 0.967 | S. cerevisiae deletion strains, locus YOR061W, strain CKA2, hits give low values 0.998 | S. cerevisiae deletion strains, locus YOR069W, strain VPS5, hits give low values 0.989 | S. cerevisiae deletion strains, locus YOR070C, strain gyp1, hits give low values 0.983 | S. cerevisiae deletion strains, locus YOR080W, strain dia2, hits give low values 0.98 | S. cerevisiae deletion strains, locus YOR083W, strain WHI5, hits give low values 0.964 | S. cerevisiae deletion strains, locus YOR106W, strain vam3, hits give low values 0.966 | S. cerevisiae deletion strains, locus YOR136W, strain idh2, hits give low values 1 | S. cerevisiae deletion strains, locus YOR144C, strain elg1, hits give low values 0.999 | S. cerevisiae deletion strains, locus YOR184W, strain ser1, hits give low values 1.01 | S. cerevisiae deletion strains, locus YOR231W, strain MKK1, hits give low values 0.998 | S. cerevisiae deletion strains, locus YOR265W, strain rbl2, hits give low values 0.973 | S. cerevisiae deletion strains, locus YOR270C, strain vph1, hits give low values 0.97 | S. cerevisiae deletion strains, locus YOR290C, strain snf2, hits give low values 0.96 | S. cerevisiae deletion strains, locus YOR316C, strain cot1, hits give low values 1.01 | S. cerevisiae deletion strains, locus YPL051W, strain arl3, hits give low values 0.981 | S. cerevisiae deletion strains, locus YPL055C, strain LGE1, hits give low values 1.02 | S. cerevisiae deletion strains, locus YPL078C, strain atp4, hits give low values 0.961 | S. cerevisiae deletion strains, locus YPL106C, strain sse1, hits give low values 0.971 | S. cerevisiae deletion strains, locus YPL240C, strain hsp82, hits give low values 0.968 | S. cerevisiae deletion strains, locus YPL241C, strain CIN2, hits give low values 0.999 | S. cerevisiae deletion strains, locus YPL256C, strain CLN2, hits give low values 0.987 | S. cerevisiae deletion strains, locus YPR119W, strain clb2, hits give low values 0.99 | S. cerevisiae deletion strains, locus YPR141C, strain kar3, hits give low values 1.01 | S. cerevisiae deletion strains, locus YPR163C, strain tif3, hits give low values 1 | S. cerevisiae deletion strains, locus YPR167C, strain met16, hits give low values 0.996 | S. cerevisiae deletion strains, strain wtn01, hits give low values 1.01 | S. cerevisiae strains, strain wild type, hits give low values 0.997
